# Laboratory results published in PubChem BioAssay (EPA / NIEHS).
# Inconclusive results are not listed. Activity calls are given as the source filed them. Rule for the calls: active = hit-call score of the fitted dose curve at least 0.9, where 1 is the maximum; inconclusive = response in the unintended direction; inactive = score below 0.9.
# What was measured:
# [1] = target: Muscarinic acetylcholine receptor M3 (Homo sapiens) (UniProt P20309); assay: NVS_GPCR_hM3: NovaScreen (NVS) G Protein-Coupled Receptor Assay for human Muscarinic, M3 Receptor (AID 2283272)
# Sequence of Muscarinic acetylcholine receptor M3 (Homo sapiens) (P20309 whole entry, looked up): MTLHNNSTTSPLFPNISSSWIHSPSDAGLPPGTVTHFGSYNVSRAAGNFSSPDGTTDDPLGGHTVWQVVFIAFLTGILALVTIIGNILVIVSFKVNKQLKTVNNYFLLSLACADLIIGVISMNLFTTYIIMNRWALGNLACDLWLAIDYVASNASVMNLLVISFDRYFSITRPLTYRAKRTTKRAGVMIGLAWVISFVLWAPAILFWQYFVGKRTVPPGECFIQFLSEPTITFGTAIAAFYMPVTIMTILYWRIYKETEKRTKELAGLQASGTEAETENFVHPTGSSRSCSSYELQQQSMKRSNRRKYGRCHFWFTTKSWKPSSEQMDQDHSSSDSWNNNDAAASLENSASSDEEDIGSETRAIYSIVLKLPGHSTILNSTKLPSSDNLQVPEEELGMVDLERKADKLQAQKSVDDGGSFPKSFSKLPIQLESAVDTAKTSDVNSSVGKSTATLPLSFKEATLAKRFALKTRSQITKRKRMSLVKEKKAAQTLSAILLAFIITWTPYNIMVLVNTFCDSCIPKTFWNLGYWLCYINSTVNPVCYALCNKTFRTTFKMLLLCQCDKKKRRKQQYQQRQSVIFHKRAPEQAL
# How it was run: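 Radioligand displacement binding on human M3 receptor in CHO-derived membranes, 1 h incubation, filter-based scintillation counting. Primary screen in duplicate at 25 uM; actives followed up in concentration series; loss of signal versus DMSO.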
# [2] = target: human Neurokinin, NK2 Receptor, TACR2 (gene 6865) (UniProt P21452); assay: NVS_GPCR_hNK2: NovaScreen (NVS) G Protein-Coupled Receptor Assay for human Neurokinin, NK2 Receptor (AID 2283278);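 note: actives reduce bound radioligand signal relative to DMSO baseline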
# Sequence of human Neurokinin, NK2 Receptor, TACR2 (gene 6865) (P21452 whole entry, looked up): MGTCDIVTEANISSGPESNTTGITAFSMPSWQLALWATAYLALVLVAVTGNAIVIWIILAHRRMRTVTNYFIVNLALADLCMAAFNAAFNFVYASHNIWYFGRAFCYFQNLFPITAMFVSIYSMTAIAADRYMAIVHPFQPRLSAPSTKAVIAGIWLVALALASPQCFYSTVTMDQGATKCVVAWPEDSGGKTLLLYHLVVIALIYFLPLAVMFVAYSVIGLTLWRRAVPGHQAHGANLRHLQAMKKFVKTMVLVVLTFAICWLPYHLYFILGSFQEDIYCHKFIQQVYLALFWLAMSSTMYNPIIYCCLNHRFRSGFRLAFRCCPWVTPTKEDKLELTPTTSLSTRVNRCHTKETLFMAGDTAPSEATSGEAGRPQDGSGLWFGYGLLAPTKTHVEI
# How it was run: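 Radioligand binding on membranes from CHO cells expressing receptor, filter-based scintillation read 4 h after dosing. Initial duplicate screen at 25 uM, actives in concentration series; loss of signal versus DMSO.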
# [3] = target: human Opioid Receptor Delta 1 (Opiate D1), OPRD1 (gene 4985) (UniProt P41143); assay: NVS_GPCR_hOpiate_D1: NovaScreen (NVS) G Protein-Coupled Receptor Assay for human Opioid Receptor Delta 1 (Opiate D1) (AID 2283280)
# Sequence of human Opioid Receptor Delta 1 (Opiate D1), OPRD1 (gene 4985) (P41143 whole entry, looked up): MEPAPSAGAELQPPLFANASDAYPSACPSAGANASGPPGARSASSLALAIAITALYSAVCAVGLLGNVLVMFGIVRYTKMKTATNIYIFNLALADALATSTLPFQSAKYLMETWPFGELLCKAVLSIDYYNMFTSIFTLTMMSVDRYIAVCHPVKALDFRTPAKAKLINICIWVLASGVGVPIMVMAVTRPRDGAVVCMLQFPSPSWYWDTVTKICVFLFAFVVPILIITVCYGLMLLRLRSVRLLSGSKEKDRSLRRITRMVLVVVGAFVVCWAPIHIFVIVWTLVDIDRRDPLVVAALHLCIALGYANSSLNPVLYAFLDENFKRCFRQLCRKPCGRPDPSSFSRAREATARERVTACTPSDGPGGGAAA
# How it was run: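 Membrane preparations from CHO cells bearing the human receptor were incubated 1 h with test chemical, and bound radioligand was counted after filtration. Actives from 25 uM duplicate screening were retested in concentration-response.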
# [4] = target: Muscarinic acetylcholine receptor M1 (Homo sapiens) (UniProt P11229); assay: NVS_GPCR_hM1: NovaScreen (NVS) G Protein-Coupled Receptor Assay for human Muscarinic, M1 Receptor (AID 2283270)
# Sequence of Muscarinic acetylcholine receptor M1 (Homo sapiens) (P11229 whole entry, looked up): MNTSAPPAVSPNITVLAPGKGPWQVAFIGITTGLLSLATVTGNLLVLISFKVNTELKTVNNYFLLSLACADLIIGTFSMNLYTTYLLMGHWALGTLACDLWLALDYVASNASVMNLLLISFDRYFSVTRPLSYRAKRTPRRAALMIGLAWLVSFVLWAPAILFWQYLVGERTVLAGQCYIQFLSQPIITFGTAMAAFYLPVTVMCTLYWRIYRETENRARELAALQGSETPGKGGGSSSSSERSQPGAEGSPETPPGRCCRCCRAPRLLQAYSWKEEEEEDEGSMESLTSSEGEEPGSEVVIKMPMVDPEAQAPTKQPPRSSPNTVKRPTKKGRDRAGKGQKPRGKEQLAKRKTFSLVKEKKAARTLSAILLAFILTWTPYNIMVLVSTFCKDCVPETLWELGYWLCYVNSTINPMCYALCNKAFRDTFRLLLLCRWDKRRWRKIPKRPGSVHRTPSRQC
# How it was run: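 Actives from a duplicate 25 uM single-point screen were retested in concentration series. Binding measured as displacement of a radioligand from CHO-derived receptor preparation, 1 h incubation, filtration and scintillation counting, analysed as signal loss against DMSO.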
# [5] = target: Muscarinic acetylcholine receptor M5 (Homo sapiens) (UniProt P08912); assay: NVS_GPCR_hM5: NovaScreen (NVS) G Protein-Coupled Receptor Assay for human Muscarinic, M5 Receptor (AID 2283275)
# Sequence of Muscarinic acetylcholine receptor M5 (Homo sapiens) (P08912 whole entry, looked up): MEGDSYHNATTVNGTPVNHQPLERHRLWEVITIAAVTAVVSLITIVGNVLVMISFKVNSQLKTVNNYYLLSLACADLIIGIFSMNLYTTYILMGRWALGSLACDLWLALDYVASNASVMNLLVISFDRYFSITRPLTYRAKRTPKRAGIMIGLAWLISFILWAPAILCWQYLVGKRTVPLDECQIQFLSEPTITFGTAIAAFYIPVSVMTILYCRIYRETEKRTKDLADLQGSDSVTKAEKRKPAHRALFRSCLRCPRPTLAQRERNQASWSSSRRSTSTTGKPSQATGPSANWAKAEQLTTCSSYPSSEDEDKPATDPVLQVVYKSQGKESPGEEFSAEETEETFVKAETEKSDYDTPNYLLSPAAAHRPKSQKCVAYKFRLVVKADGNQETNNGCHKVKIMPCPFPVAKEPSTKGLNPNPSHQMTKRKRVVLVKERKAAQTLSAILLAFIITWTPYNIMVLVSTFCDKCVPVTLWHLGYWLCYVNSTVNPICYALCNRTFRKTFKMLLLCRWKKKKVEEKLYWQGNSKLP
# How it was run: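 Chemicals passing a primary duplicate screen at 25 uM were run as singleton concentration series, maximum 50 uM. Displacement of a specific radioligand from CHO-extracted receptor was read by filter scintillation after 1 h, relative to DMSO.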
# [6] = target: human Neuropeptide Receptor Y1 (NPY1), NPY1R (gene 4886) (UniProt P25929); assay: NVS_GPCR_hNPY1: NovaScreen (NVS) G Protein-Coupled Receptor Assay for human Neuropeptide Receptor Y1 (NPY1) (AID 2283276)
# Sequence of human Neuropeptide Receptor Y1 (NPY1), NPY1R (gene 4886) (P25929 whole entry, looked up): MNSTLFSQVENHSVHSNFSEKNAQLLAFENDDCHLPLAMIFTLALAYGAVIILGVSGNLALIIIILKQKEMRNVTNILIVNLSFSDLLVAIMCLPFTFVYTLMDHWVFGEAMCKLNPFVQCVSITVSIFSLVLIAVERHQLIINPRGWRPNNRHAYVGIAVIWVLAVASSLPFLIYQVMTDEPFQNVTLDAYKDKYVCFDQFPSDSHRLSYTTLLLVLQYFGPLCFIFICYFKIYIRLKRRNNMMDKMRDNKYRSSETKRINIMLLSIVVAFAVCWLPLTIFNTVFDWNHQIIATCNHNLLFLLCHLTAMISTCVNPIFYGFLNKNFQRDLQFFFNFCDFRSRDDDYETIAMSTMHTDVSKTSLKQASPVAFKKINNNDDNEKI
# How it was run: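 Displacement of specific radioligand from NPY1 receptor of SK-N-MC origin, read by filtration and scintillation after 1 h. Compounds first tested at 25 uM in duplicate, then actives in concentration series; signal loss relative to DMSO.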
# [7] = target: human Leukotriene B4 Receptor 1 (LTB4-BLT1), LTB4R (gene 1241) (UniProt Q15722); assay: NVS_GPCR_hLTB4_BLT1: NovaScreen (NVS) G Protein-Coupled Receptor Assay for human Leukotriene B4 Receptor 1 (LTB4-BLT1) (AID 2283271)
# Sequence of human Leukotriene B4 Receptor 1 (LTB4-BLT1), LTB4R (gene 1241) (Q15722 whole entry, looked up): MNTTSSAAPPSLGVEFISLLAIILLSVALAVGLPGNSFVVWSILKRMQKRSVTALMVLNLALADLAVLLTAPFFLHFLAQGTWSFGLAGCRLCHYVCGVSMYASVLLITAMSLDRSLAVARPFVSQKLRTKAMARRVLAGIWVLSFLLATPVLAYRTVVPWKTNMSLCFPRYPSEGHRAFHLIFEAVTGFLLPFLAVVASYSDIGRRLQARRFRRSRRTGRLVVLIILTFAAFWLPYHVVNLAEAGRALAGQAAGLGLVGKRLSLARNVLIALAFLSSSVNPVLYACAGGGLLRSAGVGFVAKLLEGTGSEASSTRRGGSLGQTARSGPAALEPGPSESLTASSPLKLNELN
# How it was run: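 Cell-free human neutrophil receptor preparation, 1 h exposure, radioligand binding read by filter scintillation counting. Single 25 uM duplicate screen, then concentration series topping at 50 uM; binding loss scored against DMSO baseline.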
# [8] = target: Muscarinic acetylcholine receptor M2 (Homo sapiens) (UniProt P08172); assay: NVS_GPCR_hM2: NovaScreen (NVS) G Protein-Coupled Receptor Assay for human Muscarinic, M2 Receptor (AID 2283273)
# Sequence of Muscarinic acetylcholine receptor M2 (Homo sapiens) (P08172 whole entry, looked up): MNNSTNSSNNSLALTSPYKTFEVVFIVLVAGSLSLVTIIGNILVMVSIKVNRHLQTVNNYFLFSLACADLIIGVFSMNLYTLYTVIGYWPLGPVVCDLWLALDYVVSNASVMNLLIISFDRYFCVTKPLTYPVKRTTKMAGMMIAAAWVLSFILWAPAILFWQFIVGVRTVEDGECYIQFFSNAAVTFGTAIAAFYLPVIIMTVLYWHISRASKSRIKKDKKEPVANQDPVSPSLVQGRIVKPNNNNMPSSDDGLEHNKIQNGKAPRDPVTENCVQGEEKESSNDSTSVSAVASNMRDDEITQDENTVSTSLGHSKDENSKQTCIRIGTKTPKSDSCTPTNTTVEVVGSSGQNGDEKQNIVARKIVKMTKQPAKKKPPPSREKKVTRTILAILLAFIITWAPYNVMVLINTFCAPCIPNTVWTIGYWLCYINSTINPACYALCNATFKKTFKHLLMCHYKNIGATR
# How it was run: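 Filter-based radiodetection read bound radioligand 1 h after dosing CHO-derived membrane protein. Single-concentration duplicates (25 uM) first, then concentration-response for actives; signal loss versus DMSO scored.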
# [9] = target: Neuropeptide Y receptor type 2 (Homo sapiens) (UniProt P49146); assay: NVS_GPCR_hNPY2: NovaScreen (NVS) G Protein-Coupled Receptor Assay for human Neuropeptide Receptor Y2 (NPY2) (AID 2283277)
# Sequence of Neuropeptide Y receptor type 2 (Homo sapiens) (P49146 whole entry, looked up): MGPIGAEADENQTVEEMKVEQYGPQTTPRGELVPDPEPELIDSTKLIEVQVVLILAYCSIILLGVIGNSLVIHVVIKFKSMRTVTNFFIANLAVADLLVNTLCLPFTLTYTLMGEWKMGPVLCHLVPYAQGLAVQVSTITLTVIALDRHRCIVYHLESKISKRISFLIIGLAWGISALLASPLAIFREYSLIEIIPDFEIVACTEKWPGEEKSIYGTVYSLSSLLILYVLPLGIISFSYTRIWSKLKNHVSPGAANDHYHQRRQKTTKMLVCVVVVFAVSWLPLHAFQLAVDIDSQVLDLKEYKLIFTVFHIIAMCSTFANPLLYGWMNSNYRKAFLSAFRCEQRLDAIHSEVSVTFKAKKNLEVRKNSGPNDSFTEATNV
# How it was run: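 Chemicals were first tested in duplicate at 25 uM, then actives in singleton concentration series to 50 uM. Tracer binding to SK-N-MC-derived protein measured cell-free after 1 h via filter scintillation; signal loss relative to DMSO.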
# [10] = target: human Neurotensin Receptor (NTS), NTSR1 (gene 4923) (UniProt P30989); assay: NVS_GPCR_hNTS: NovaScreen (NVS) G Protein-Coupled Receptor Assay for human Neurotensin Receptor (NTS) (AID 2283279)
# Sequence of human Neurotensin Receptor (NTS), NTSR1 (gene 4923) (P30989 whole entry, looked up): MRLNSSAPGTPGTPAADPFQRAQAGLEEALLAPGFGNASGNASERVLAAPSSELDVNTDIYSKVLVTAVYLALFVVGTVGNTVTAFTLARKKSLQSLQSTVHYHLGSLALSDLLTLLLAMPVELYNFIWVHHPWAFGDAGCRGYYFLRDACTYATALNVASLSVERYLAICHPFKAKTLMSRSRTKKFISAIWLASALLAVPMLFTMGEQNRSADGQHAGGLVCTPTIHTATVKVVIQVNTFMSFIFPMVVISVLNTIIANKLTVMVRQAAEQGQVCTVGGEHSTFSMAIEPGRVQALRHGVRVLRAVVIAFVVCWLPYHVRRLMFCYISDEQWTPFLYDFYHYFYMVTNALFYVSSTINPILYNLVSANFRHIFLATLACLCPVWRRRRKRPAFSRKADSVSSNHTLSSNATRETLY
# How it was run: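 Compounds competed with a radiolabelled ligand for binding to CHO-derived human neurotensin receptor; bound signal counted after filtration, 1 h. Screened first at a single concentration of 25 uM in duplicate, then concentration series to 50 uM maximum for actives.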
structure (smiles),measurement,setting,value
CCCCCCCCOC(=O)c1cc(O)c(O)c(O)c1,outcome,[1],inactive
same,AC50,[2],7.2 µM (active)
same,AC50,[3],16.4 µM (active)
CCN(CC)C(=O)c1cc(S(=O)(=O)Cc2ccccc2)c(N2CCC(c3ccccc3)CC2)cc1N(CC)CCN(C)C,AC50,[4],8.82 µM (active)
same,AC50,[1],7.89 µM (active)
same,AC50,[5],6.24 µM (active)
same,AC50,[6],14.6 µM (active)
same,AC50,[2],4.95 µM (active)
same,AC50,[3],14.2 µM (active)
NCc1cccc(C2CCN(C(=O)c3ccc(C#Cc4ccccc4F)o3)CC2)c1,AC50,[4],1.78 µM (active)
same,AC50,[7],25 µM (active)
same,AC50,[1],0.929 µM (active)
same,AC50,[8],0.923 µM (active)
same,AC50,[5],4.14 µM (active)
same,AC50,[9],2.33 µM (active)
same,AC50,[2],2.9 µM (active)
same,AC50,[3],10.2 µM (active)
CCCC(=O)OCCC(C)C,AC50,[10],15 µM (active)
CC[C@H](NC(=O)c1cc(F)ccc1NS(=O)(=O)c1cccc2cccnc12)c1ccccc1,outcome,[3],inactive
CCCCCCCCCCCO,outcome,[9],inactive
CC(C)(C)c1csc(-c2cc3cc(OCc4ccccc4CC(=O)O)ccc3o2)n1,outcome,[7],inactive
same,outcome,[3],inactive
CN(C[C@@H](CC[N+]12CCC(C3CCCCC3)(CC1)CC2)c1ccc(Cl)c(Cl)c1)C(=O)c1cc(C(F)(F)F)cc(C(F)(F)F)c1,AC50,[2],0.0311 µM (active)
CCN(Cc1cccnc1)C(=O)c1cccc(Cl)c1[C@]1(C)C(=O)N(Cc2ccc(OC)cc2OC)c2ccc(Cl)cc21,AC50,[7],1.49 µM (active)
same,AC50,[5],4.06 µM (active)
same,AC50,[3],2.01 µM (active)
C[C@]12CC[C@@H]3c4ccc(O)cc4CC[C@H]3[C@@H]1CCC2=O,outcome,[3],inactive
Cc1ccc2oc(CN(Cc3ccccc3)C(=O)Nc3c(F)cc(F)cc3F)c(-c3ccc(Cl)cc3)c2c1,outcome,[7],inactive
O=c1[nH]sc2ccccc12,AC50,[6],4.62 µM (active)
same,AC50,[2],0.38 µM (active)
CCOC(=O)O[C@H](C)OC(=O)c1ccc2c(c1)cc(C(=O)NC1CCN(C(C)C)CC1)n2Cc1cc(-c2ccc(Cl)s2)on1,AC50,[1],5.44 µM (active)
same,AC50,[8],3.64 µM (active)
same,AC50,[5],1.79 µM (active)
same,AC50,[9],0.0551 µM (active)
same,AC50,[2],3.38 µM (active)
same,AC50,[3],3.36 µM (active)
CCCOC(=O)c1cc(O)c(O)c(O)c1,outcome,[2],inactive
CC/C(=C(/CC)c1ccc(O)cc1)c1ccc(O)cc1,outcome,[3],inactive
Cc1occc1C(=O)Nc1ccc(C(=O)N2CCC(F)(F)/C(=C\C(=O)N3CCC(N4CCCCC4)CC3)c3ccccc32)cc1,AC50,[8],4.43 µM (active)
same,AC50,[5],5.91 µM (active)
CCCCCCCCCCCC[N+](C)(C)C,AC50,[4],4.64 µM (active)
same,AC50,[1],3.43 µM (active)
same,AC50,[8],1.39 µM (active)
same,AC50,[5],1.93 µM (active)
same,AC50,[6],16 µM (active)
same,AC50,[9],38.9 µM (active)
same,AC50,[2],18.6 µM (active)
same,AC50,[10],11.7 µM (active)
O=C1c2ccccc2C(=O)N1CCc1noc(-c2ccc(CN3CCCCCC3)s2)n1,AC50,[4],7.52 µM (active)
same,outcome,[7],inactive
same,AC50,[1],3.96 µM (active)
same,AC50,[8],2.83 µM (active)
same,AC50,[5],7.99 µM (active)
same,AC50,[2],12.3 µM (active)
COc1cc(C(=O)NC2CCN(C)CC2)ccc1Nc1ncc2c(n1)N(C1CCCC1)CC(F)(F)C(=O)N2C,AC50,[4],5.54 µM (active)
same,AC50,[5],11.9 µM (active)
same,outcome,[2],inactive
c1ccc(C[n+]2cccc3ccccc32)cc1,AC50,[1],25 µM (active)
same,AC50,[8],9.2 µM (active)
same,AC50,[5],11.8 µM (active)
COc1cccc([C@H](O)C2CCN(CCc3ccc(F)cc3)CC2)c1OC,outcome,[1],inactive
same,outcome,[5],inactive
CN(C)c1ccc(C(=C2C=CC(=[N+](C)C)C=C2)c2ccc(N(C)C)cc2)cc1,AC50,[7],8.85 µM (active)
same,AC50,[8],0.939 µM (active)
same,AC50,[5],0.861 µM (active)
same,AC50,[6],13.3 µM (active)
same,AC50,[9],16.6 µM (active)
same,AC50,[2],3.82 µM (active)
same,AC50,[3],8.5 µM (active)
COc1ccc2cc(S(=O)(=O)N[C@H](CC(=O)N[C@H](Cc3ccc(CN4[C@H](C)CCC[C@@H]4C)cc3)C(=O)N(C)C(C)C)c3ccc4c(c3)OCO4)ccc2c1,AC50,[4],3.51 µM (active)
same,AC50,[7],11.6 µM (active)
same,AC50,[1],14.2 µM (active)
same,AC50,[8],0.535 µM (active)
same,AC50,[5],4.37 µM (active)
same,AC50,[9],2.17 µM (active)
CN(C)C(=O)C1(N2CCCCC2)CCN(CC[C@@]2(c3ccc(Cl)c(Cl)c3)CN(C(=O)c3ccccc3)CCO2)CC1,AC50,[4],11.7 µM (active)
same,AC50,[1],9.78 µM (active)
same,AC50,[8],6.82 µM (active)
same,AC50,[5],6.44 µM (active)
same,AC50,[9],8.65 µM (active)
same,outcome,[2],inactive
same,AC50,[3],10.3 µM (active)
O=CCCCC=O,outcome,[2],inactive
Cc1oc2c(NC(=O)c3c(Cl)cccc3Cl)cccc2c1C(C)(C)O,AC50,[7],11.7 µM (active)
same,outcome,[2],inactive
Cc1cc(F)ccc1-c1cc(N2CC[C@@H](O)[C@H]2CO)ncc1N(C)C(=O)C(C)(C)c1cc(C(F)(F)F)cc(C(F)(F)F)c1,AC50,[5],15 µM (active)
same,AC50,[2],0.181 µM (active)
same,AC50,[3],15.8 µM (active)
CC1(C)NC(=O)N(c2ccc([N+](=O)[O-])c(C(F)(F)F)c2)C1=O,outcome,[2],inactive
O=C(O)Cn1c(=O)n(Cc2ccc(Br)cc2F)c(=O)c2ccc(Cl)cc21,outcome,[9],inactive
CO[C@H]1/C=C/O[C@@]2(C)Oc3c(C)c(O)c4c(O)c(c(/C=N/N5CCN(C)CC5)c(O)c4c3C2=O)NC(=O)/C(C)=C\C=C\[C@H](C)[C@H](O)[C@@H](C)[C@@H](O)[C@@H](C)[C@H](OC(C)=O)[C@@H]1C,AC50,[9],0.0867 µM (active)
Clc1cc(Cl)c2c(c1)N=C1CCCCCN1C2,AC50,[4],2.74 µM (active)
same,AC50,[1],2.09 µM (active)
same,AC50,[8],1.17 µM (active)
same,AC50,[5],2.01 µM (active)
